# Measurements: the supplement of paper PMC10933113
# Values without a mark were called inactive.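 How the source made its calls: active = curve rank above 3; inactive = curve rank 0.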
# System: KeratinoSens (HaCaT ARE-luciferase) cells
# Assay: Nrf2/ARE luciferase activation call in qHTS KeratinoSens assay (1 = active, 0 = inactive)
row,SMILES,Nrf2/ARE luciferase activation call
1,Cc1occc1C(=O)Nc1ccc(C(=O)N2CCC(F)(F)/C(=C\C(=O)N3CCC(N4CCCCC4)CC3)c3ccccc32)cc1.Cc1occc1C(=O)Nc1ccc(C(=O)N2CCC(F)(F)/C(=C\C(=O)N3CCC(N4CCCCC4)CC3)c3ccccc32)cc1.O=C(O)/C=C/C(=O)O,not active ARE inducer (skin sensitizer alert)
2,C[C@H](N)[C@H](O)c1cccc(O)c1.O=C(O)[C@@H](O)[C@@H](O)C(=O)O,not active ARE inducer (skin sensitizer alert)
3,CCN(CCCc1ccccc1)CCCc1ccccc1.O=C(O)CC(O)(CC(=O)O)C(=O)O,not active ARE inducer (skin sensitizer alert)
4,C[NH+](C)CCC(c1ccccc1)c1cccc[nH+]1.O=C([O-])/C=C\C(=O)[O-] (configuration not stated),not active ARE inducer (skin sensitizer alert)
5,CN1CCC(=C2c3ccccc3Sc3ccccc32)CC1.O=C(O)/C=C\C(=O)O,not active ARE inducer (skin sensitizer alert)
6,CCN(CC)CCc1nc(-c2ccccc2)no1.O=C(O)CC(O)(CC(=O)O)C(=O)O,not active ARE inducer (skin sensitizer alert)
7,COC[C@H](c1ccc(C(F)(F)F)cc1)N1CCN(C2(C)CCN(C(=O)c3c(C)ncnc3C)CC2)C[C@H]1C.O=C(O)/C=C\C(=O)O,not active ARE inducer (skin sensitizer alert)
